From publication PMC12136788 come the findings set out here.

The full ranking holds about 5,800 sequences; the median of “enrichment r” is about 0.68, and the highest 2% start at about 11. This is one part of a sample in which the highest values are shown more often than they occur.

Sequences and labels used below:
T1: UNK ZnF1-6 (called full-length) (human, UniProt Q9C0B0 30-357)
T1 sequence: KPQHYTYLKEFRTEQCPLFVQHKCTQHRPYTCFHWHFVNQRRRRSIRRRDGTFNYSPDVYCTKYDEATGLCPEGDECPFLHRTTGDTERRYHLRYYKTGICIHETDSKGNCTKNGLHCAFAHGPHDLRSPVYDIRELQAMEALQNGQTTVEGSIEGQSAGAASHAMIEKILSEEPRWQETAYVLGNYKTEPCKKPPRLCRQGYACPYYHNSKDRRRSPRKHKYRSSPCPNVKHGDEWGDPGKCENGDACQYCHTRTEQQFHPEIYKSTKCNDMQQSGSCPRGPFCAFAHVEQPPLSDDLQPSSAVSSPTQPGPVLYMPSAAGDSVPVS

B1: chr15:93027272:93027374:+|3pUTR|ENSG00000173575|unk|total|mutant (ssRNA)
RNA: GGGAGUUCUACAGUCCGACGAUCCCAGGAAUCUGUGAGGAUGGUAUUCCCUGGAGUCUGGCUUUGAAAGAUUUCAUUGUUGGCCGAAAUAACAGGUUGAGAAAGAGGGAGUCCGCAUCACCUAAAACCUGCACGUGAACAAGGCAACAGAGGAUUGAGCAUCA
B2: ENSG00000141127:stop:overlap|stop_codon|ENSG00000141127|stop_codon|NA|stop_codon (ssRNA)
RNA: GGGAGUUCUACAGUCCGACGAUCAUUCAUCAUGUAUGGAGCUAUCAAAGAAAAUUGCAGACUUUUUCCCCCUUUCUCUUCUCUAGGCGGCUAGGGGUGGAGAUGGGCAAAGUGCAGGUUUACCAGGAACCUAACAGAGAAACACAACAGAGGAUUGAGCAUCA
B3: chr22:31279490:31279591:+|3pUTR|ENSG00000182541|msi1|total|mutant (ssRNA)
RNA: GGGAGUUCUACAGUCCGACGAUCAGCAGCUUGGGCUGGGAAGAGGUGGUGGCAGAGUCUCAAAGCUGAGAUGCUGAGAGAGACCGCUCCCUGAGCUGGGCCAUCUGACUUCUACCUCCCAUGUUUGCUCUCCCAACUCAUCCGCAACAGAGGAUUGAGCAUCA
B4: chr5:43295829:43295944:-|CDS|ENSG00000112972|unk|total|mutant (ssRNA)
RNA: GGGAGUUCUACAGUCCGACGAUCAAUAUCCCCGCUUUAUUCUAAAGUCAAACUUUAAAAUUUCAUGGCUUAUAUGAAUUUCACCGUUUCCUUGGACUUCUCUUUCAGAGGGAAAUGAUAAAGAUUUUACCUUGAAUGAUUUUGCAACAGAGGAUUGAGCAUCA
B5: chr12:76028505:76028606:-|3pUTR|ENSG00000139289|msi1|total|mutant (ssRNA)
RNA: GGGAGUUCUACAGUCCGACGAUCAAGUCUUGGUCAGUAUUUUUCCAGCAUUUAAAUUGAAACGGUCAGUAUCCGACCACUGCCCGGUUAUGCCGUCAAGAAAUAAAAACCGAAUUACAUGCUACAGAUGUCUUUAUUCUCCUUCAACAGAGGAUUGAGCAUCA
B6: ENSG00000198589:be:win_5851|CDS|ENSG00000198589|bound_else_gene|NA|bound_elsewhere_windowed (ssRNA)
RNA: GGGAGUUCUACAGUCCGACGAUCACUCAACUAAUCCAGAAAAUUAUCAACAUUCUCACAGACAAGCAUGGAGCCUGGGGAAAUUCUGCAGUGAGUCGUCCUCUUGAGUUCUGGCGCCUUGACUACUGGGAAGAUGACUUGCGGCAACAGAGGAUUGAGCAUCA
B7: chr19:14961309:14961997:-|three_prime_utr|ENSG00000105143|control|control|control (ssRNA)
RNA: GGGAGUUCUACAGUCCGACGAUCGAUUCACUUACCCACUCACCAACUCAUUCAUUCAUGUCUUUCUGGGAUGAUUUCAUCACUAGUUGACUUCCUUGUUCAUCUGUUCAUUCAUUCAUUCUUCUAUGCAUUGGUUAGUUCAUGCAACAGAGGAUUGAGCAUCA
B8: chr15:60347444:60347559:-|3pUTR|ENSG00000182718|msi1_unk|total|mutant (ssRNA)
RNA: GGGAGUUCUACAGUCCGACGAUCUAACAGUCCCCGUGGCCAUCCCUGUGAGGGUGACGUCCGCAUUACCCCCAACCUCAUUUCCGUUGCCUAAGCAUUGCCUGGCCUUCCUGUCCCGUCUCUCCUGUAAGCCAAAGAAAUGAACAACAGAGGAUUGAGCAUCA
B9: chr16:5044585:5044836:-|CDS|ENSG00000153446|control|control|control (ssRNA)
RNA: GGGAGUUCUACAGUCCGACGAUCGAGUAGCUGGGACUACAGGAGCGUGCCACCAUACCUGGCUAAUUUUUAUAUUUUUUUAGUAGAGACAGGGUUUCAUCAUGUUGCUCAUGCUGGUCUCGAACUCCUGAUCUCAAGAGAUCCCAACAGAGGAUUGAGCAUCA
B10: chr5:144162273:144162391:-|CDS|ENSG00000145817|unk|total|mutant (ssRNA)
RNA: GGGAGUUCUACAGUCCGACGAUCCCCACCGGCUGGCAAAAUCCAGUUUGGCUAUGUAUACGGGAUCAGUGCAAUUGGAUGUCCCGGAAUGUUUUGUUUAUUAAACUUAAUGAGUAUGACAGGUGUUUCAUUUGGUUGUGUGGCCAACAGAGGAUUGAGCAUCA
B11: chr5:72990507:72990614:+|CDS|ENSG00000157107|unk|FALSE|unique (ssRNA)
RNA: GGGAGUUCUACAGUCCGACGAUCGUAUGGGAUGUAUUCAAAACAUCUACAGAGAAAUUAGCAAAUUGUCACUUGGAUCUUGUUAGAAAAUUACAAGAAUUAAUAAAGGAAGUUCAGAAGUAUGGAGAAGAACAAGUAAAGUCUCAACAGAGGAUUGAGCAUCA
B12: chr2:11642538:11642650:+|3pUTR|ENSG00000196208|unk|total|mutant (ssRNA)
RNA: GGGAGUUCUACAGUCCGACGAUCCGAAGAGUUGAUGUCAAUCUUUUUUUCCUAAGAAAAAAAGUCCGCGAGUAUUAAAUAUUCCGAUCAAUGUUUAUAAAAUGAUUACUUUGUAUAUCUCAUUAUUCCUAUUUUGGAAUAAAACAACAGAGGAUUGAGCAUCA
B13: chr4:185586528:185586629:-|3pUTR|ENSG00000154556|msi1|FALSE|unique (ssRNA)
RNA: GGGAGUUCUACAGUCCGACGAUCAUCCAUAUGAUAUGUUGUACAUUUUAUGGAAAUGUAAUAGAAUCUCACACAUUAUUUUAUAGAAAUAGAGUACAGAAGCAUCACAAGUAUUAAAGUUGGUUUUAGCAAGGAUUAGGAUUACAACAGAGGAUUGAGCAUCA
B14: chr3:11557766:11557867:-|3pUTR|ENSG00000144560|msi1|total|mutant (ssRNA)
RNA: GGGAGUUCUACAGUCCGACGAUCCUGGACUGCAGACUCUACCAAUCACGGGCAUUUUAUCUUCUCUGAACACUGCAGUUUGUCCGACCCGAGCUGAGGUUGGAGGAUUCCACCGUGCUUUAAACGUGAUGCAUGUUUUAAUGGCAACAGAGGAUUGAGCAUCA

In the experiment the target is T1, UNK ZnF1-6 (called full-length). As to the kind of experiment: nsRBNS (natural sequence RNA bind-n-seq); RBNS binding buffer (assumed for nsRBNS): 25 mM Tris pH 7.5, 150 mM KCl, 3 mM MgCl2, 0.01% Triton X-100, 500 ug/ml BSA, 20 U/ml SUPERase-In, 4 C; UNK is unkempt and MSI1 is Musashi-1; names of the RNAs are library labels; protein concentration not given here; high values mean tight binding.
Consider B1, for which the binding signal came to 0.486 enrichment R.
To B2 belongs 0.392 enrichment R; to B3, 0.701 enrichment R; to B4, 0.421 enrichment R.
The result for B5 reads 0.271 enrichment R.
The result for B6 reads 0.85 enrichment R; that for B7, 0.569 enrichment R; that for B8, 0.662 enrichment R.
With B9, the binding signal came out at 2.13 enrichment R.
To B10 belongs 0.596 enrichment R.
To B11 belongs 3.86 enrichment R.
The result for B12 reads 0.544 enrichment R.
Consider B13, for which the binding signal is 11.6 enrichment R.
The result for B14 reads 0.682 enrichment R.
